From PubChem BioAssay (EPA / NIEHS)
Results filed as inconclusive are left out. The source made the active and inactive calls. Rule for the calls, unless noted: active = hit-call score of the fitted dose curve at least 0.9, where 1 is the maximum; inactive = score below 0.9.

How the values were obtained:
[1] = target: Nucleoli Translocation, AR (gene 367) (UniProt P10275); assay: UPITT_HCI_U2OS_AR_TIF2_Nucleoli_Antagonist: University of Pittsburgh U2OS Androgen Receptor-Transcriptional Intermediary Factor 2 (AR-TIF2) Antagonism High Content Imaging Assay for Nucleoli Translocation (AID 2283997; active = hit-call score of the fitted dose curve at least 0.9, where 1 is the maximum)
Summary of the method: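 Compounds are added at 20 uM final concentration in 0.2% DMSO to U2OS cells carrying AR-RFP and TIF2-GFP fusions. Nucleolar AR-RFP fluorescence is then quantified by automated imaging. Antagonism is fitted positively against DHT baseline.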

[2] = target: Ratio of Nucleoli Translocation and Cytoplasm, AR (gene 367) (UniProt P10275); assay: UPITT_HCI_U2OS_AR_TIF2_Nucleoli_Cytoplasm_Ratio_Agonist: University of Pittsburgh U2OS Androgen Receptor-Transcriptional Intermediary Factor 2 (AR-TIF2) Agonism High Content Imaging Assay for Ratio of Nucleoli Translocation and Cytoplasm (AID 2284000; active = hit-call score of the fitted dose curve at least 0.9, where 1 is the maximum;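 note: hits raise the red nucleolar to cytoplasm ratio above vehicle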)
Summary of the method: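 Human osteosarcoma U2OS line, AR-RFP plus TIF2-GFP; compounds 0.195–50 uM final, 0.5% DMSO. Readout: nucleolar/cytoplasmic RFP ratio by HCI, positive direction vs DMSO baseline.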

[3] = CCTE_Harrill_HTTr_Viability_MCF7: CCTE's 6-hour Cell Viability Assessment for the High-Throughput Transcriptomics (HTTr) Platform, in MCF-7 cells cultured in DMEM + 10% fetal bovine serum, Harrill Lab (AID 2284010)
Summary of the method: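 Eight-point concentration series, six-hour exposure. Propidium iodide exclusion imaged to assess membrane integrity as a cytotoxicity readout; bidirectional fitting was done with DMSO as negative control and activity baseline.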

[4] = CCTE_Harrill_HTTr_Apoptosis_MCF7: CCTE's 6-hour Apoptosis Assessment for the High-Throughput Transcriptomics (HTTr) Platform, in MCF-7 cells cultured in DMEM + 10% fetal bovine serum, Harrill Lab (AID 2284011)
Summary of the method: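 High-content imaging of CellEvent Caspase 3/7 Green signal follows a six-hour exposure, with eight concentrations per chemical. MCF-7 cells grown in DMEM plus 10% fetal bovine serum; activity fitted in both directions against DMSO.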

[5] = CCTE_Harrill_HTTr_CellCount_MCF7: CCTE's Cell Proliferation Assessment for the High-Throughput Transcriptomics (HTTr) Platform, Harrill Lab (AID 2284012; active = hit-call score of the fitted dose curve at least 0.9, where 1 is the maximum;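 note: count of Hoechst-stained nuclei per well by high-content imaging in MCF-7 cells; cells exposed to compound for six hours; intended direction is loss of nuclei count meaning fewer cells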)
Summary of the method: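 For this full-screen endpoint, MCF-7 cultures received eight compound dilutions for six hours. Well nuclei counts from Hoechst imaging were analyzed relative to DMSO.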

Measured: outcome

Chain of Nucleoli Translocation, AR (gene 367) (P10275 whole entry, looked up, the tested form may be a part): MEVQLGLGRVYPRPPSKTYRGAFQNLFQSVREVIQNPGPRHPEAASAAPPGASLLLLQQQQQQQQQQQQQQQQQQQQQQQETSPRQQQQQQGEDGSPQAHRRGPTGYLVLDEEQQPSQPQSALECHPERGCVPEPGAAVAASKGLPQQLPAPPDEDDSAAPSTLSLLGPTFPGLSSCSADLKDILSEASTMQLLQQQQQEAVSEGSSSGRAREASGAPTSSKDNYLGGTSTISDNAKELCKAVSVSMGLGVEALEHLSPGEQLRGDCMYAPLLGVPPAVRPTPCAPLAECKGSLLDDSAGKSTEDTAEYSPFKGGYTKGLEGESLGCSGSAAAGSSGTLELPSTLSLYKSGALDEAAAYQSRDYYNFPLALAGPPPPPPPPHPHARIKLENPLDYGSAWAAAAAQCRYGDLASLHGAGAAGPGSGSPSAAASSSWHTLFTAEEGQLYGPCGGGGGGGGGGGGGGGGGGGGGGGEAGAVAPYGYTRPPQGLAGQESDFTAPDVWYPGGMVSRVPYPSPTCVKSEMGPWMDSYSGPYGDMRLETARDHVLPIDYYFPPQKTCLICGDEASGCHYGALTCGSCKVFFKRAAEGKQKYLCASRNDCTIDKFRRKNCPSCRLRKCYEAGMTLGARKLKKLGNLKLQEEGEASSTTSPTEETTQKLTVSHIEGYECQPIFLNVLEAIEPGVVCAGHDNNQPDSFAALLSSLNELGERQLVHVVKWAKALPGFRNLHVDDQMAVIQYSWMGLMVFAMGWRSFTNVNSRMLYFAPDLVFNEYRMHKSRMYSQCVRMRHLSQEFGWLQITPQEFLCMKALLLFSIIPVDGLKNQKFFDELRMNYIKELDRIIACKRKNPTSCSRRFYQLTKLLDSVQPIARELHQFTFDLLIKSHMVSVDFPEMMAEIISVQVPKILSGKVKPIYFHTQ
Chain of Ratio of Nucleoli Translocation and Cytoplasm, AR (gene 367) (P10275 whole entry, looked up): as the sequence (P10275 whole entry, looked up, the tested form may be a part) above

O=c1[nH]c2c(c(=O)n1C1CCCCC1)CCC2
inactive: all assays above

CC(C)(C)OOC(C)(C)C#CC(C)(C)OOC(C)(C)C
inactive: [3] | [4] | [5]

FC(F)(F)c1ccc(OCCCOc2c(Cl)cc(OCC=C(Cl)Cl)cc2Cl)nc1
inactive: [4] | [5]
